# Assay outcomes deposited in PubChem by National Center for Advancing Translational Sciences (NCATS).
# Shown are actives, neighbours in structure and some others; about 2.8% of the full set was active somewhere.
# IP6K1 inhibitor = blocks human inositol hexakisphosphate kinase 1 | Q92551 | IP6K1 kinase, ADP-Glo luminescence, 2 h; active compounds read low | activity change, % (series mostly up to about 58 µM) | actives 0.81% (n = 140,000) | AID 1645851; in the data active = activity change below about -25%; also: % is scaled to controls: 0 for no effect and ±100 for the full control effect
# Target sequence (Q92551 whole entry, looked up): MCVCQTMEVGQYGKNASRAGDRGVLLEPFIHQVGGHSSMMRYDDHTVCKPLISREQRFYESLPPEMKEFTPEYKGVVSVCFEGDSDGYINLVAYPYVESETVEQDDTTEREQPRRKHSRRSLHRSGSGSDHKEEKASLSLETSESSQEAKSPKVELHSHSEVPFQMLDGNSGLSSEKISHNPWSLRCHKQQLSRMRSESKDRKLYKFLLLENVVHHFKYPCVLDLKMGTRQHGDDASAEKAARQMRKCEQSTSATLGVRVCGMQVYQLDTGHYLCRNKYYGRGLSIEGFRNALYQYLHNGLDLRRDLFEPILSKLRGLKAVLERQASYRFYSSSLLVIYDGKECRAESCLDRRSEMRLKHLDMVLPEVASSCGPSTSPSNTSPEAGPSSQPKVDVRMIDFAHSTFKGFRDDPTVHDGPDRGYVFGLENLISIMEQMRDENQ
#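 ADP-Glo luminescence measures ADP made by human IP6K1 during a 2 h RT reaction with ATP/IP6 (mix at 1.3 mM/130 uM); top library doses 57.5 and 19.1 uM final.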
# SNCA expr inh = SNCA gene expression inhibition; HEK-293 SNCA-luciferase knock-in, luminescence, 24 h; Potency, µM (series often up to 57.2 µM), without a hit: top-dose activity change, negative = inhibition, usual class: inhibitors; actives 0.17% (n = 140,000); AID 1671194;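 also: potency is read from the fitted curve at half-maximal effect; plate controls were DMSO cells for no effect and cell-free wells for full effect; nearly all actives have a fitted effect of over 45% in size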
# HEK293 viab = reduces viability of HEK-293 SNCA reporter cells | HEK-293-SNCA-luc viability, GF-AFC fluorescence, 24 h | Potency, µM (titrated, usually from 57.1 µM), without a hit: at the top dose activity change, negative = cytotoxicity, hits mostly cytotoxic | actives 0.12% (n = 150,000);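 also: potency is read from the fitted curve at half-maximal effect; 0% = DMSO-treated cells and -100% = medium-only wells without cells; nearly all actives have a fitted effect of over 30% in size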
#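 Cytotoxicity counterscreen: after 24 h compound treatment of genome-edited SNCA-luciferase HEK-293 cells, live-cell protease substrate GF-AFC read by fluorescence after 30 min; activity scaled between DMSO (0%) and medium-only (-100%), curves Hill-fitted.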
# KDM5B inhibitor = inhibitors of human KDM5B histone demethylase; actives 2.6% (n = 220,000); Potency, µM (highest dose often 57.7 µM), most hits filed as inhibitors; AID 1347165; KDM5B demethylase, FDH-coupled NADH fluorescence (FDH is formaldehyde dehydrogenase); Q9UGL1; also: potency is read from the fitted curve at half-maximal effect; 0% is about no effect; nearly all actives have a fitted effect of over 70% in size
#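 Here, H3K4me3 peptide (12.5 µM in substrate mix) is demethylated by KDM5BΔAP, 200 nM final, after 10 min compound exposure. Formaldehyde product is coupled through FDH (0.25 U/mL in mix) to NADH fluorescence; 30-min ΔRFU feeds dose-response curves.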
# The depositor's hits bear a star; i = inactive; ? = inconclusive; / = no result given; [ ] = another dose, or the depositor's remark. Unless noted, calls follow the shape of the dose curve; as a rule, active = well fitted curve in the direction sought with a large enough effect; inconclusive = small, poorly fitted or top-dose-only effect, or another doubt; inactive = no such curve, though single readings can be large; an effect the other way counts as inactive or inconclusive.
SMILES,IP6K1 inhibitor,SNCA expr inh,HEK293 viab,KDM5B inhibitor
Cc1ccc2c(C(=O)Nc3ccc(F)cc3)cnn2c1,0,109%[87.6 µM],0%[87.6 µM],?
Cc1nn(-c2ccccc2)c2c1C(C)N(C1CCN(C(=O)Cc3ccc(F)cc3)CC1)C2=O (centres undefined),-17,/,/,/
CCc1[nH]c2c(CNC(=O)C(C)O)cc(C)cc2c1C (centres undefined),-1,10%,3%,32µM*
O=C(NCC1CC1)c1cc(-c2cccs2)c2cccn2n1,-9,89%[87.6 µM],-10%[87.6 µM],/
Cc1noc(C)c1-c1nccc2c(=O)cc(-c3ccccn3)oc12,-10,-6%[87.6 µM],14%[87.6 µM],28µM*
COc1ccc(-c2ccc3nnc(CNC(=O)Cc4cccc(OC)c4)n3n2)cc1,-6,-1%,-7%,25µM*
O=S1(=O)CCN2C(c3ccc(Cl)cc3Cl)=CSC2=N1,/,/,/,i
O=[S+]([O-])(c1ccccc1)N1CCCN(c2ccc3nnc(-c4ccccc4)n3n2)CC1,-1,/,/,/
CCc1ccc(Cn2nccc2NC(=O)C2CCN(S(=O)(=O)c3ccccc3)CC2)cc1,/,/,/,i
COc1ccccc1CNC(=O)C1(CCO)CCN(c2ncccn2)C1 (centres undefined),4,1%,-5%,20µM*
CCOCC(=O)N1CCC(Nc2nccnc2OC)CC1,-12,-3%,2%,28µM*
C=C1C(=O)O[C@@H]2/C=C(\C)C(=O)/C=C/[C@](C)(O)C[C@@H](OC(=O)C(C)C)[C@@H]12,-1,/,9.3µM*,/
O=C(NCc1ccc(Cl)cc1)c1cc2n(n1)CC(c1ccc3c(c1)OCO3)OC2 (centres undefined),-2,?,?,28µM*
Cc1cc(C(=O)NCC(C)C)c2c(C3CCCN3)noc2n1 (centres undefined),0,11%,-5%,i
CCOC(=O)N1CCN(Cc2nc3cc(NC(C)=O)ccc3n2C(C)C)CC1,-10,-22%,-11%,?
O=C(Cn1nc(-c2cccs2)oc1=O)Nc1cccc(Cl)c1,/,/,/,i
CC1(CCCCN2CCOCC2)COc2ccc(C(=O)Nc3ccc(Cl)cc3)cc2N1 (centres undefined),3,-5%,4%,25µM*
CNc1ccc(OC2CCN(C(=O)COC)CC2)nc1,2,45%,13%,28µM*
CCn1c(=O)c2ccnn2c2ccc(C(=O)NCCCOC(C)C)cc21,2,5%,10%,32µM*
Cc1cc(C)n(-c2ccc(C(=O)OCC(=O)NC3CCS(=O)(=O)C3)cc2)n1 (centres undefined),/,/,/,i
O=C(CSc1nnc2ccc(-c3ccncc3)nn12)NC1CCCCC1,/,/,/,i
Cc1ccc(OCc2nc(C3CN(C(=O)CCCc4ccccc4)C3)no2)cc1,3,21%,-3%,/
O=C(N[C@H]1[C@H](O)[C@H](O)C[C@@H]1c1ccc(N2CCOCC2)nc1)c1ccc2c(c1)OCCO2,-1,30%,?,?
O=C(NCc1nnc2cc(-c3nc(C4CC4)no3)ccn12)c1ccncc1,14,5%,-5%,28µM*
c1csc(-c2nc3ccncc3[nH]2)c1,-3,10%[87.6 µM],6%[87.6 µM],32µM*
SMILES,IP6K1 inhibitor,SNCA expr inh,HEK293 viab,KDM5B inhibitor
O=C1NCCCCCCN(Cc2cccc(F)c2)[C@H]2C[C@H](C(=O)N3CCc4ccccc4C3)C[C@@H]12,-2,?,-25%,?
COCCN1CC(C(=O)N2CCN(c3ncccc3C#N)CC2)CCC1=O (centres undefined),5,2%,-6%,32µM*
COCCN1Cc2ccc(NCC(C)C)nc2C(C)(C(=O)Nc2ccccc2)C1 (centres undefined),8,-8%[87.6 µM],-11%[87.6 µM],?
CC(=O)N1CCCN(C(=O)c2ccc3c(c2)NC(C)(CCCCc2ccccc2)CO3)CC1 (centres undefined),-8,-15%,-5%,i
COCc1ccc2c(c1)c(OC(C)(C)C(=O)NC1CC1)nn2CCC(C)C,-7,-39%[87.6 µM],-1%[87.6 µM],40µM*
COCCN1CCC2(C1)CN(C)c1ccc(C(=O)Nc3ccc(F)cc3)cc12 (centres undefined),10,-2%[87.6 µM],-7%[87.6 µM],?
Cc1cccc(-c2noc([C@@H]3Cc4nc[nH]c4CN3C(=O)NC(C)C)n2)c1,-4,-12%[87.6 µM],-4%[87.6 µM],8.9µM*
